# Compound activity: PubChem BioAssay, several laboratories
# NOD2 RIPK2 PPI: inhibitors of human NOD2-RIPK2 interaction. O43353. CHO BLA complementation NOD2-RIPK2, CCF4 ratio. inhibition, % at 4.98 µM. 0.38% of 360,000 active. AID 624267; in the data active = inhibition above about 21%;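 also: 0% = vehicle only and 100% = reference blocker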
# Target sequence (O43353 whole entry, looked up): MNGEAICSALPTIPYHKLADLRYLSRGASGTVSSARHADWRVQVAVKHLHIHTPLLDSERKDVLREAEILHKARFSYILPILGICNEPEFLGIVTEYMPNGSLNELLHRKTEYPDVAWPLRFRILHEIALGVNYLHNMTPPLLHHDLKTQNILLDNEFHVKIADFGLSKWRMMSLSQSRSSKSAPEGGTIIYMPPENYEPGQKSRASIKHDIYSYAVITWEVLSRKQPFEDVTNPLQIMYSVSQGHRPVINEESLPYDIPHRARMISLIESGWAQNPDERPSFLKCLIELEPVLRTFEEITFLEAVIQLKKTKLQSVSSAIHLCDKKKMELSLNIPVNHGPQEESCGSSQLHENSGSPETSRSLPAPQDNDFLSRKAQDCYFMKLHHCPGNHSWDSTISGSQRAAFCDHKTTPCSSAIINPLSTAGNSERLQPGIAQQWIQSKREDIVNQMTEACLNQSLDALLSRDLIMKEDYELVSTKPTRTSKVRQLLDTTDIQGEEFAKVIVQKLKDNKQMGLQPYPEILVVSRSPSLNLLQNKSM
# NTR1 agonist: agonists of human neurotensin receptor NTR1; 0.17% of 330,000 active; NTR1-U2OS beta-arrestin-GFP spot imaging, agonist mode; activation, % at 20 µM; P30989;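 active = activation at or above 40% of the spot to cytoplasm intensity ratio, with at least 20 cells analyzed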;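 also: 0% = DMSO without peptide and 100% = 100 nM NTR1 peptide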
# Beta2AR agonist: agonists of human beta-2 adrenergic receptor inducing internalization. 0.43% of 340,000 active. Am2.2-beta2AR cells, FAP receptor internalization, flow cytometry. response, % (test concentration not listed). AID 504454;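 active = response above a set limit, near 3 SD of response in nonfluorescent compounds, cut at about 42% in these data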
# ABHD5-PLIN5 inh: ABHD5-PLIN5 protein interaction inhibition | Q00G26+Q8WTS1 | Split G. princeps luciferase complementation, luminescence, 4 h | inhibition, % at 4 µM | 0.78% of 360,000 active | AID 602281;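 active = inhibition above the mean inhibition across every tested compound plus 3 SD, cut at about 22% in these data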;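 also: 0% = DMSO only wells and the 100% control is not disclosed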
# TLR9-MyD88 inh: inhibitors of human TLR9-MyD88 binding. CHO BLA complementation TLR9-MyD88, CCF4 FRET ratio. inhibition, % at 4.98 µM. AID 504734. 0.21% of 340,000 active. Q9NR96+Q99836;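 active = inhibition above the mean over all tested compounds plus 3 SD, cut at about 21% in these data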;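 also: 0% = DMSO only wells and 100% = clavulanate BLA inhibitor control wells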
# TLR4 MyD88 comp: blocks binding of human TLR4 to MyD88. O00206+Q99836. inhibition, % at 8.4 µM. 0.18% of 200,000 active. HeLa CL3-4 TLR4/MyD88 BLA complementation, FRET ratio. AID 861; in the data active = inhibition above about 25%;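 also: 0% = vehicle and 100% = reference inhibitor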
# ABHD5-PLIN5 conf: ABHD5-PLIN5 interaction inhibition, confirmed. shares compounds with ABHD5-PLIN5 inh. biochemical ABHD5-PLIN5 interaction, luminescence. inhibition, % at 4 µM. 67% of 2,200 active. AID 651612; in the data active = inhibition above about 23%;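 also: 0% = DMSO vehicle wells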
# HNF4 split-luc: active in HNF4 split-luciferase counter-screen for ABHD5-PLIN5 inhibitors | inhibition, % at 4 µM | 77% of 2,200 active | shares compounds with ABHD5-PLIN5 inh | HNF4 dimerization, luminescence, biochemical | AID 651674;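 active = mean inhibition across replicate wells exceeding the computed hit threshold, cut at about 13% in these data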;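 also: light from luciferase halves that rejoin when HNF4 fusion proteins dimerize; 0% = DMSO only wells and the 100% control is not given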
# * marks the source's active call; other numbers are inactive results; x = not tested or not shown. Compounds with a hit are over-represented: about 1.5% of the library has one in this group of screens.
SMILES,NOD2 RIPK2 PPI,NTR1 agonist,Beta2AR agonist,ABHD5-PLIN5 inh,TLR9-MyD88 inh,TLR4 MyD88 comp,ABHD5-PLIN5 conf,HNF4 split-luc
COc1ccc(CCNC(=O)CN(c2cc([N+](=O)[O-])ccc2OC)S(C)(=O)=O)cc1OC,-2,0,1,-1,2,5,x,x
Cc1ccc2c(c1C)-c1c(ccc(C)c1C)C(=O)C2=O,6,x,14,52*,-7,x,43*,69*
COc1cccc(N2C(=NC(=O)COc3ccccc3)SC3CS(=O)(=O)CC32)c1 (centres undefined),-2,2,-8,0,-3,x,x,x
COc1ccc(C(C(=O)Nc2ccc(F)cc2)N2CCN(c3cccc(C(F)(F)F)n3)CC2)cc1 (centres undefined),-9,x,x,0,x,x,x,x
COc1ccc(C)c2sc(N(CCN(C)C)C(=O)/C=C/c3cccs3)nc12,13,26,22,35*,2,x,23*,8
Cc1ccccc1-n1c(=O)cc(N2CCN(C(=O)c3ccco3)CC2)[nH]c1=O,14,-1,-9,25*,-4,8,4,7
O=C(/C=C/c1ccc(-c2ccccc2[N+](=O)[O-])o1)c1ccco1,-6,1,0,30*,2,10,64*,48*
CCCCOC(=O)Nc1cc(C(=O)OC)ccc1C(=O)OC,-4,1,5,28*,7,1,43*,5
O=C(Nc1nc(-c2ccco2)c(-c2ccco2)s1)C1CCC1,-14,6,-9,36*,-15,-18,13,46*
CC(C)(C)NC(=O)C(C1CC1)n1c(-c2ccccc2)nc2ccccc21 (centres undefined),2,x,x,-6,x,x,x,x
Cc1ccc(CNc2ncnc3c2cnn3C2CCCCO2)cc1 (centres undefined),-3,x,-61,2,4,x,x,x
N#C/C(=C\c1cccc(Br)c1)C(=O)N1CCCCC1,11,6,17,24*,5,x,71*,53*
Cc1cccc(N=C2NC(=O)/C(=C/C=C/c3ccco3)S2)c1,-8,x,3,25*,0,3,48*,34*
Cc1ccc(/C=C/C(=O)Nc2ccc(Oc3ccccc3)cc2)o1,5,x,10,24*,7,-4,10,39*
CCCCC1CC2=C(C(=O)OC(C)(C)O2)C(c2ccc(Cl)cc2)O1 (centres undefined),3,x,x,-5,x,x,x,x
C/C(=C\c1ccc(N)cc1)c1nc2ccccc2[nH]1,9,1,1,-2,2,x,x,x
COc1ccccc1-c1cc(C(F)(F)F)c(C#N)c(=O)[nH]1,0,1,-1,-5,6,-3,x,x
CCc1nc2c(sc3nc4c(cc32)COC(C)(C)C4)c(=O)n1Cc1ccco1,20,2,5,28*,-13,-5,21,36*
COc1ccc([C@H]2CC(=O)C=C(/C=C/Cc3ccccc3)C2)cc1,12,8,1,26*,2,x,38*,32*
CC(=O)N(c1ccc2oc(=O)sc2c1)S(=O)(=O)c1cccs1,-8,1,11,9,5,6,x,x
Cc1cc(NC(=O)Nc2ccc(F)cc2F)n(C)n1,-4,-2,3,44*,-2,-7,-4,4
COC(=O)c1ccc2nc(-c3ccco3)c(Cc3ccc(OC)cc3C)n2c1,-14,x,x,47*,x,x,72*,83*
CN1CCN(c2ccc(Cl)cc2NC(=O)c2cccc(S(=O)(=O)N(C)C)c2)CC1,-1,1,3,4,-8,-10,x,x
O=c1c2c3nc4ccccc4nc3n(Cc3ccccc3)c2ncn1Cc1ccco1,-8,x,15,44*,7,8,96*,95*
COC(=O)[C@]12CCCCC=C1N(Cc1ccccc1)C(=O)[C@H](CC(=O)NCc1cccs1)C2,-10,x,x,2,x,x,x,x
SMILES,NOD2 RIPK2 PPI,NTR1 agonist,Beta2AR agonist,ABHD5-PLIN5 inh,TLR9-MyD88 inh,TLR4 MyD88 comp,ABHD5-PLIN5 conf,HNF4 split-luc
COc1ccccc1/C=C/C(=O)c1ccccc1,-14,x,-4,29*,4,x,55*,34*
CCCCCCCCN1C(=O)[C@H](CC(=O)NCc2ccc(C)o2)C[C@@]2(C(=O)OC)CCCCC=C12,0,x,x,36*,x,x,23*,7
N#C/C(=C/c1ccc(N2CCCCC2)o1)C(=O)Nc1ccc2ccccc2c1,15,x,x,26*,19,16,37*,31*
COc1cc(NC(=O)c2cccc3c(-c4cccnc4)coc23)cc(OC)c1OC,-5,x,x,6,x,x,x,x
C[C@@H]1CCCN1[C@H]1CS(=O)(=O)N[C@@H]1COCc1ccccc1,-16,x,x,3,x,x,x,x
C[C@H](CO)N1C[C@H](C)[C@@H](CN(C)Cc2ccccn2)Oc2ncc(Br)cc2C1=O,9,x,x,-9,-8,x,x,x
COc1cc([N+](=O)[O-])ccc1NC(=O)Nc1cnccn1,-14,0,8,-2,-5,x,x,x
Cc1ccc(Cc2c(-c3ccco3)nc3c(C)cc(Br)cn23)cc1,7,x,x,64*,x,x,48*,66*
Cc1cc(NC(=O)CSc2ccc(-c3ccc(Br)cc3)nn2)no1,-11,3,-8,2,-5,x,x,x
CCc1nc2ccc(C(=O)Nc3cccc(NS(C)(=O)=O)c3)cn2c1N(CCC(C)C)CCN(C)C,-3,x,x,5,x,x,x,x
CCC(c1ccccc1)c1noc(CCN(CC)CC)n1 (centres undefined),-16,x,x,60*,-4,x,73*,32*
CC1(C)CC(=O)C(C=Nc2ccc(O)c(N=CC3=C(O)CC(C)(C)CC3=O)c2)=C(O)C1,-6,1,-5,-7,-4,-2,x,x
Cc1ccc(CNC(=O)CC(C)S(=O)(=O)c2ccc3c(c2)NC(=O)CS3)o1 (centres undefined),-16,0,11,38*,-10,x,12,22*
Cn1c(NCCOc2ccccc2Cl)nc2cc(-c3ccc(F)cc3)sc2c1=O,-4,x,x,-7,x,x,x,x
CCOC(=O)CN1C(=O)S/C(=C/c2ccc(N3CCCCC3)o2)C1=O,-7,-4,-39,14,-2,2,x,x
CCCCCNC(=O)C(c1ccc(C#N)cc1)n1c(=O)c(-c2ccco2)nc2ccccc21 (centres undefined),-5,x,x,75*,x,x,44*,10
COCC1=C(C(=O)OC)C(c2ccco2)n2ncnc2N1 (centres undefined),-6,0,23,38*,x,x,-3,9
